Structures can show the parent of a compound that is named as a salt.
Columns and labels:
Details in all cases: treatment time: 24 h
WPMY1-TP53BP1-CLTA [1] = assay: lowest phenotypically active concentration; higher = less potent
How it was run: (§1)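 The reporter lines, fifteen in total and built by gene editing in A549, HepG2 and WPMY1 cells, used BFP for segmentation alongside GFP and RFP/FusionRed markers. Each was treated at 0.3, 1, 3 or 9 µM for 24 h in four wells and then imaged live, with live-cell features normalised to solvent control wells. Deviation meant ≥3 of 4 wells beyond the 95th percentile of control Euclidean distances; reproducibility meant a median replicate Pearson correlation above the 95th percentile of non-replicates. Only conditions meeting both were scored as phenotypically active.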

A549-ACTB-RAB5A = assay: phenotypically active (imaging signature differs from DMSO and reproducible) at any of 0.3-9 uM (binary (1 = active, 0 = inactive)); higher = active
How it was run: as §1

A549-CANX-COX4 = assay: as above
How it was run: as §1

A549-GM130-SQSTM1 = assay: as above
How it was run: as §1

A549-TP53BP1-CLTA = assay: as above
How it was run: as §1

A549-TUBA1B-RELA = assay: as above
How it was run: as §1

HepG2-ACTB-RAB5A = assay: as above
How it was run: as §1

HepG2-CANX-COX4 = assay: as above
How it was run: as §1

HepG2-GM130-SQSTM1 [2] = assay: as above
How it was run: as §1

HepG2-TP53BP1-CLTA [3] = assay: as above
How it was run: as §1

HepG2-TUBA1B-RELA = assay: as above
How it was run: as §1

WPMY1-ACTB-RAB5A [4] = assay: as above
How it was run: as §1

WPMY1-CANX-COX4 = assay: as above
How it was run: as §1

WPMY1-GM130-SQSTM1 [5] = assay: as above
How it was run: as §1

WPMY1-TP53BP1-CLTA [6] = assay: as above
How it was run: as §1

WPMY1-TUBA1B-RELA = assay: as above
How it was run: as §1

WPMY1-GM130-SQSTM1 [7] = assay: lowest phenotypically active concentration; higher = less potent
How it was run: as §1

HepG2-GM130-SQSTM1 [8] = assay: as above
How it was run: as §1

HepG2-TP53BP1-CLTA [9] = assay: as above
How it was run: as §1

WPMY1-ACTB-RAB5A [10] = assay: as above
How it was run: as §1

Structure (SMILES) | lowest phenotypically active concentration (WPMY1-TP53BP1-CLTA [1]) [µM] | phenotypically active (A549-ACTB-RAB5A) | phenotypically active (A549-CANX-COX4) | phenotypically active (A549-GM130-SQSTM1) | phenotypically active (A549-TP53BP1-CLTA) | phenotypically active (A549-TUBA1B-RELA) | phenotypically active (HepG2-ACTB-RAB5A) | phenotypically active (HepG2-CANX-COX4) | phenotypically active (HepG2-GM130-SQSTM1 [2]) | phenotypically active (HepG2-TP53BP1-CLTA [3]) | phenotypically active (HepG2-TUBA1B-RELA) | phenotypically active (WPMY1-ACTB-RAB5A [4]) | phenotypically active (WPMY1-CANX-COX4) | phenotypically active (WPMY1-GM130-SQSTM1 [5]) | phenotypically active (WPMY1-TP53BP1-CLTA [6]) | phenotypically active (WPMY1-TUBA1B-RELA) | lowest phenotypically active concentration (WPMY1-GM130-SQSTM1 [7]) [µM] | lowest phenotypically active concentration (HepG2-GM130-SQSTM1 [8]) [µM] | lowest phenotypically active concentration (HepG2-TP53BP1-CLTA [9]) [µM] | lowest phenotypically active concentration (WPMY1-ACTB-RAB5A [10]) [µM]
O=C(O)/C(Cc1ccccc1[N+](=O)[O-])=N\Nc1nc(-c2ccc(Cl)c(Cl)c2)cs1 | 9 | 0 (inactive) | 0 (inactive) | 0 (inactive) | 0 (inactive) | 0 (inactive) | 0 (inactive) | 0 (inactive) | 0 (inactive) | 0 (inactive) | 0 (inactive) | 0 (inactive) | 0 (inactive) | 0 (inactive) | 1 (active) | 0 (inactive) |  |  |  | 
CN(C)CCCC1(c2ccc(F)cc2)OCc2cc(C#N)ccc21 (stereo unspecified) [citalopram] |  | 0 (inactive) | 0 (inactive) | 0 (inactive) | 0 (inactive) | 0 (inactive) | 0 (inactive) | 0 (inactive) | 0 (inactive) | 0 (inactive) | 0 (inactive) | 0 (inactive) | 0 (inactive) | 1 (active) | 0 (inactive) | 0 (inactive) | 9 |  |  | 
Cc1ccc(C(=O)c2ccc(CC(=O)O)n2C)cc1 [tolmetin] |  |  | 0 (inactive) |  | 0 (inactive) |  | 0 (inactive) | 0 (inactive) | 0 (inactive) | 0 (inactive) | 0 (inactive) | 0 (inactive) | 0 (inactive) | 0 (inactive) | 0 (inactive) | 0 (inactive) |  |  |  | 
Fc1ccc(Cl)cc1-c1nc(Nc2ccncc2)c2nccnc2n1 | 9 | 0 (inactive) | 0 (inactive) | 0 (inactive) | 0 (inactive) | 0 (inactive) | 0 (inactive) | 0 (inactive) | 0 (inactive) | 0 (inactive) | 0 (inactive) | 0 (inactive) | 0 (inactive) | 0 (inactive) | 1 (active) | 0 (inactive) |  |  |  | 
C[C@@H](Oc1cc(-c2cnn(C3CCNCC3)c2)cnc1N)c1c(Cl)ccc(F)c1Cl [Crizotinib] |  |  | 1 (active) | 1 (active) | 1 (active) |  | 1 (active) | 1 (active) |  | 1 (active) | 1 (active) | 1 (active) | 1 (active) | 1 (active) | 1 (active) | 1 (active) |  |  |  | 
CN1C(=O)CC(c2ccccc2)C1=O (stereo unspecified) [phensuximide] |  |  | 0 (inactive) |  | 0 (inactive) |  | 0 (inactive) | 0 (inactive) | 0 (inactive) | 0 (inactive) | 0 (inactive) | 0 (inactive) | 0 (inactive) | 0 (inactive) | 0 (inactive) | 0 (inactive) |  |  |  | 
O=C1CCc2ccc(OCCCCN3CCN(c4cccc(Cl)c4Cl)CC3)cc2N1 [aripiprazole] |  | 0 (inactive) | 0 (inactive) | 0 (inactive) | 0 (inactive) | 0 (inactive) | 0 (inactive) | 0 (inactive) | 0 (inactive) | 0 (inactive) | 0 (inactive) | 0 (inactive) | 0 (inactive) | 1 (active) | 0 (inactive) | 0 (inactive) | ≤ 0.3 |  |  | 
C=C[C@H]1CN2CC[C@H]1C[C@@H]2[C@@H](O)c1ccnc2ccc(OC)cc12 [Quinidine hydrochloride monohydrate] |  | 0 (inactive) | 0 (inactive) | 0 (inactive) |  | 0 (inactive) | 0 (inactive) | 0 (inactive) | 0 (inactive) |  | 0 (inactive) | 0 (inactive) | 0 (inactive) | 0 (inactive) |  | 0 (inactive) |  |  |  | 
C[C@H](CS)C(=O)N1CCC[C@H]1C(=O)O [captopril] |  | 0 (inactive) | 0 (inactive) | 0 (inactive) |  | 0 (inactive) | 0 (inactive) | 0 (inactive) | 0 (inactive) |  | 0 (inactive) | 0 (inactive) | 0 (inactive) | 0 (inactive) |  | 0 (inactive) |  |  |  | 
Nc1ccn([C@@H]2O[C@H](CO)[C@@H](O)[C@H]2O)c(=O)n1 [Cytidine] |  |  | 0 (inactive) |  | 0 (inactive) |  | 0 (inactive) | 0 (inactive) | 0 (inactive) | 0 (inactive) | 0 (inactive) | 0 (inactive) | 0 (inactive) | 0 (inactive) | 0 (inactive) | 0 (inactive) |  |  |  | 
N#Cc1c(NC(=O)c2cccc3ccccc23)sc2c1CCCC2 | ≤ 0.3 |  | 1 (active) |  | 1 (active) |  | 1 (active) | 1 (active) | 1 (active) | 1 (active) | 1 (active) | 1 (active) | 1 (active) | 1 (active) | 1 (active) | 1 (active) | ≤ 0.3 | ≤ 0.3 | ≤ 0.3 | ≤ 0.3
CN1C/C(=C/c2ccc(B(O)O)cc2)C(=O)/C(=C/c2ccc(B(O)O)cc2)C1 | 3 |  | 1 (active) |  | 1 (active) |  | 1 (active) | 1 (active) | 1 (active) | 1 (active) | 1 (active) | 1 (active) | 1 (active) | 1 (active) | 1 (active) | 1 (active) | ≤ 0.3 | 3 | 9 | 3
CCC1(c2ccccc2)NC(=O)N(C)C1=O (stereo unspecified) [Mephenytoin] |  |  | 0 (inactive) |  | 0 (inactive) |  | 0 (inactive) | 0 (inactive) | 0 (inactive) | 0 (inactive) | 0 (inactive) | 0 (inactive) | 0 (inactive) | 0 (inactive) | 0 (inactive) | 0 (inactive) |  |  |  | 
NCCC(O)(P(=O)(O)O)P(=O)(O)O [pamidronate] |  |  | 0 (inactive) |  | 0 (inactive) |  | 0 (inactive) | 0 (inactive) | 0 (inactive) | 0 (inactive) | 0 (inactive) | 0 (inactive) | 0 (inactive) | 0 (inactive) | 0 (inactive) | 0 (inactive) |  |  |  | 
Cc1nc(NC(=O)N2CCC[C@H]2C(N)=O)sc1-c1ccnc(C(C)(C)C(F)(F)F)c1 [alpelisib] | 3 |  | 1 (active) |  | 1 (active) |  | 1 (active) | 1 (active) | 1 (active) | 1 (active) | 1 (active) | 0 (inactive) | 1 (active) | 1 (active) | 1 (active) | 1 (active) | 3 | 1 | 9 | 
Nc1ccn([C@@H]2O[C@H](CO)[C@@H](O)C2(F)F)c(=O)n1 [gemcitabine] | ≤ 0.3 |  | 1 (active) |  | 1 (active) |  | 1 (active) | 1 (active) | 1 (active) | 1 (active) | 1 (active) | 1 (active) | 1 (active) | 1 (active) | 1 (active) | 1 (active) | ≤ 0.3 | ≤ 0.3 | ≤ 0.3 | ≤ 0.3
OC(CCN1CCCCC1)(c1ccccc1)C1CCCCC1 (stereo unspecified) [trihexyphenidyl] |  |  | 0 (inactive) |  | 0 (inactive) |  | 0 (inactive) | 0 (inactive) | 0 (inactive) | 0 (inactive) | 0 (inactive) | 0 (inactive) | 0 (inactive) | 0 (inactive) | 0 (inactive) | 0 (inactive) |  |  |  | 
O=C(c1ccc(C(=O)N2CCC(N3CCCC3)CC2)c(Nc2ccccc2)c1)N1CCC(N2CCCC2)CC1 |  |  | 0 (inactive) |  | 0 (inactive) |  | 0 (inactive) | 0 (inactive) | 1 (active) | 0 (inactive) | 0 (inactive) | 0 (inactive) | 0 (inactive) | 0 (inactive) | 0 (inactive) | 0 (inactive) |  | 9 |  | 
COc1cc([C@@H]2c3cc4c(cc3[C@@H](O[C@@H]3O[C@@H]5CO[C@@H](C)O[C@H]5[C@H](O)[C@H]3O)[C@H]3COC(=O)[C@H]23)OCO4)cc(OC)c1O [etoposide] | 1 |  | 1 (active) |  | 1 (active) |  | 1 (active) | 1 (active) | 1 (active) | 1 (active) | 1 (active) | 1 (active) | 1 (active) | 1 (active) | 1 (active) | 1 (active) | 1 | 1 | ≤ 0.3 | 1
N#Cc1c(O)c2c(-c3ccc(-c4ccccc4O)cc3)csc2[nH]c1=O |  |  | 0 (inactive) |  | 0 (inactive) |  | 0 (inactive) | 0 (inactive) | 0 (inactive) | 0 (inactive) | 0 (inactive) | 0 (inactive) | 0 (inactive) | 0 (inactive) | 0 (inactive) | 0 (inactive) |  |  |  | 
Cc1nc(NC(=O)N2CCC[C@H]2C(N)=O)sc1-c1csc(C(C)(C)C)n1 | 3 |  | 0 (inactive) |  | 1 (active) |  | 1 (active) | 1 (active) | 1 (active) | 1 (active) | 1 (active) | 0 (inactive) | 1 (active) | 0 (inactive) | 1 (active) | 0 (inactive) |  | 3 | 3 | 
Nc1cc(C(F)(F)F)c(-c2cc(N3CCOCC3)nc(N3CCOCC3)n2)cn1 [buparlisib] | 3 |  | 1 (active) |  | 1 (active) |  | 1 (active) | 1 (active) | 1 (active) | 1 (active) | 1 (active) | 1 (active) | 1 (active) | 1 (active) | 1 (active) | 1 (active) | 1 | 3 | 3 | 3
CC(CCc1ccccc1)NCC(O)c1ccc(O)c(C(N)=O)c1 (stereo unspecified) [labetalol] |  |  | 0 (inactive) |  | 0 (inactive) |  | 0 (inactive) | 0 (inactive) | 0 (inactive) | 0 (inactive) | 0 (inactive) | 0 (inactive) | 0 (inactive) | 0 (inactive) | 0 (inactive) | 0 (inactive) |  |  |  | 
C/C(=C/c1ccc(C(=O)O)cc1)c1ccc2c(c1)C(C)(C)CCC2(C)C | 3 |  | 0 (inactive) |  | 0 (inactive) |  | 0 (inactive) | 0 (inactive) | 0 (inactive) | 0 (inactive) | 0 (inactive) | 0 (inactive) | 1 (active) | 1 (active) | 1 (active) | 0 (inactive) | 3 |  |  | 
CCCCC1C(=O)N(c2ccccc2)N(c2ccc(O)cc2)C1=O (stereo unspecified) [oxyphenbutazone] |  |  | 0 (inactive) |  | 0 (inactive) |  | 0 (inactive) | 0 (inactive) | 0 (inactive) | 0 (inactive) | 0 (inactive) | 0 (inactive) | 0 (inactive) | 0 (inactive) | 0 (inactive) | 1 (active) |  |  |  | 

From the supplement of paper PMC7411054
